The panel holds about 83,000 compounds, 20% with a hit somewhere; the sample as a whole holds those more often.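 Cell lines were cultured in 96-well plates, exposed to a single compound concentration, and assessed for percent growth 48 hours later.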 Unmarked numbers belong to inactive results. Calls of active or inactive are those of the source. The calls were made as follows: active = growth percent below 10; inactive = the rest.
What was measured:
Experiment in all cases: NCI-60 one-dose screen, 48 h (100 = growth as untreated, 0 = no growth, -100 = all killed)
Conditions in all cases: 10 µM
NCI-H23 lung = test system: NCI-H23 lung
NCI-H226 lung = test system: NCI-H226 lung
NCI-H322M lung = test system: NCI-H322M lung
HOP-62 NSCLC = test system: HOP-62 NSCLC
NCI-H460 lung = test system: NCI-H460 lung
HOP-92 NSCLC = test system: HOP-92 NSCLC
NCI-H522 lung = test system: NCI-H522 lung
A549/ATCC NSCLC = test system: A549/ATCC NSCLC
786-0 renal = test system: 786-0 renal
COLO 205 colon = test system: COLO 205 colon
DU-145 prostate = test system: DU-145 prostate
K-562 leukemia = test system: K-562 leukemia
MALME-3M melanoma = test system: MALME-3M melanoma
RXF 393 renal = test system: RXF 393 renal
SF-268 CNS = test system: SF-268 CNS
SF-295 CNS = test system: SF-295 CNS
SF-539 CNS = test system: SF-539 CNS
UACC-257 melanoma = test system: UACC-257 melanoma
M14 melanoma = test system: M14 melanoma
MDA-MB-231 breast = test system: MDA-MB-231 breast

| Structure (SMILES) | growth (NCI-H23 lung) | growth (NCI-H226 lung) | growth (NCI-H322M lung) | growth (HOP-62 NSCLC) | growth (NCI-H460 lung) | growth (HOP-92 NSCLC) | growth (NCI-H522 lung) | growth (A549/ATCC NSCLC) | growth (786-0 renal) | growth (COLO 205 colon) | growth (DU-145 prostate) | growth (K-562 leukemia) | growth (MALME-3M melanoma) | growth (RXF 393 renal) | growth (SF-268 CNS) | growth (SF-295 CNS) | growth (SF-539 CNS) | growth (UACC-257 melanoma) | growth (M14 melanoma) | growth (MDA-MB-231 breast) |
| --- | --- | --- | --- | --- | --- | --- | --- | --- | --- | --- | --- | --- | --- | --- | --- | --- | --- | --- | --- | --- |
| O=C1Nc2ccc(Cl)cc2/C1=C/c1cccc(OCc2ccccc2)c1 | 31% | 17.2% | 44.6% | 32.9% | 13.5% | 16.5% | 35.9% | 43.2% | 40.5% | 45.8% | 45.3% | 10.3% | 45.8% | -0.942% (active) | 28.5% | 31.7% | 35.3% | 45.8% | 27% |  |
| CC(=C(c1ccc(OCCCN(C)C)cc1)c1ccc(OCCCN(C)C)cc1)c1ccccc1 | -97.9% (active) | -81.5% (active) | -100% (active) | -90.5% (active) | 3.15% (active) | -76.4% (active) | -84.6% (active) | -73.1% (active) | -44% (active) | -85.9% (active) | -100% (active) |  | -98.6% (active) | -96.7% (active) | -80.4% (active) | -92.8% (active) | -100% (active) | -88% (active) | -56.9% (active) | -99.6% (active) |
| CCCCCc1ccc(S(=O)(=O)N(C(C)=O)c2cc(-c3csc(N(C)C(C)=O)n3)ccc2N2CCN(C)CC2)cc1 | 43.6% | 72.2% | 55.8% | 51.6% | -41.6% (active) | -2.86% (active) | 55.5% | 40.1% | -16.2% (active) | -71.6% (active) | 46.4% |  | -93.3% (active) | -69.7% (active) | 65.9% | -88.2% (active) | -95.7% (active) | -34.1% (active) | -78.1% (active) | -5.42% (active) |
| C#Cc1ccc(S(=O)(=O)Nc2cccc(-c3csc(NC(C)=O)n3)c2)cc1 | 65.2% | 71.8% | 98.9% | 84.6% | 76.7% | 42.5% | 56.4% | 62.8% | 88.2% | 88.3% | 82.6% |  | 78.7% | 88.4% | 87.3% | 66.1% | 90.3% | 80% | 92.4% | 84.5% |
| COc1ccc2[nH]c(O)c(N=NC(=O)COc3ccc(NC(=O)Nc4ccc(Cl)c(Cl)c4)cc3)c2c1 | -80.4% (active) | -75.6% (active) | 16.6% | -36% (active) | 15.5% | -47.4% (active) | -90% (active) | -54.5% (active) | -33.2% (active) | -49.3% (active) | -60.3% (active) |  | -79.6% (active) | -87.5% (active) | 64.1% | -45.5% (active) | -97.5% (active) | 11.3% | -42.2% (active) | -89.7% (active) |
| Cc1ccc(C(C)C)cc1NC(=O)c1ccccc1N(C)C | 82.4% | 99.3% | 82.7% | 97.1% | 102% | 73.8% | 78.3% | 82.2% | 81.7% | 105% | 97.4% |  | 88.3% | 85.2% | 95.8% | 83.8% | 96.9% | 86.5% | 93.9% | 91.1% |
| COc1ccc(C(C)=C(c2ccc(OCCCN(C)C)cc2)c2ccc(OCCCN(C)C)cc2)cc1 | -95.6% (active) | -82.2% (active) | -97.1% (active) | -92.2% (active) | -44.2% (active) | -74.5% (active) | -92.7% (active) | -92.5% (active) | -82.6% (active) | -90.2% (active) | -96.4% (active) |  | -97% (active) | -94.6% (active) | -73.7% (active) | -85.2% (active) | -99.5% (active) | -96.1% (active) | -79.8% (active) | -97.4% (active) |
| Cc1cc2c(c(O)c1Br)-c1ncoc1C(=O)[C@]1(C)CC[C@H](C(C)C)[C@H]21 | 36.8% | 38.5% | 65.7% | 38% | 18.4% | 35.4% | -20.6% (active) | 16.5% | 66.5% | -15.9% (active) | 54% |  | 31% | 60.6% | 49.4% | 22.9% | 14.3% | 15.1% | 18.9% | 48.9% |
